Among the data in PubChem BioAssay (NCI) are growth values, retold here.

Some test systems named below: DU-145 prostate; K-562 leukemia; MALME-3M melanoma; MDA-MB-231 breast; RXF 393 renal; SF-268 CNS; SF-295 CNS; SF-539 CNS; UACC-257 melanoma; M14 melanoma; HCT-15 colon; HT29 colon; SNB-75 CNS; SNB-19 CNS; U251 CNS; PC-3 prostate; SK-MEL-5 melanoma; UACC-62 melanoma; LOX IMVI melanoma; SK-MEL-28 melanoma.
What all share (assay): NCI-60 one-dose screen, 48 h (100 = growth as untreated, 0 = no growth, -100 = all killed)
Common to all, as to details: 10 µM unless noted

This is part of a sample that, as a whole, favours compounds with a hit. Of some 83,000 tested, about 20% had one in any assay.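 Single-concentration screen, 48 h exposure, 96-well plates. Endpoint: percent growth. Below 10 = active.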 Values without a mark were called inactive. Calls of active or inactive are those of the source.

For `COc1ccc(C2=CC(c3cc(OC)c(OC)c(OC)c3)n3ncnc3N2)cc1` (stereo not given), the growth with DU-145 prostate was -24.7% (active); in the assay on K-562 leukemia it was 9.56% (active); in the assay on MALME-3M melanoma, 75.8%; with MDA-MB-231 breast, 8.42% (active); with RXF 393 renal, 71.1%; in the assay on SF-268 CNS it was 31.4%. Also, the growth with SF-295 CNS was 13.5%; in the assay on SF-539 CNS, -1.69% (active); with UACC-257 melanoma, 56.5%; in the assay with M14 melanoma, -2.18% (active); in the assay with HCT-15 colon it was 14.5%; in the assay on HT29 colon it was 1.66% (active). For the same compound, the growth in the assay with SNB-75 CNS was 40.4%; with SNB-19 CNS, 36%; with U251 CNS, 6.34% (active); in the assay with PC-3 prostate, 21.7%; in the assay with SK-MEL-5 melanoma, 1.68% (active); in the assay on UACC-62 melanoma it was 51.9%. The results for the growth in the assay on LOX IMVI melanoma and in the assay on SK-MEL-28 melanoma were 22.2% and 54.3%, respectively.

Consider `CC1(C)N=C(N)N=C(N)N1c1cccc(CCc2ccccc2)c1`, for which the growth in the assay on DU-145 prostate is 37.3%; in the assay with K-562 leukemia it was 23.1%; in the assay on MALME-3M melanoma, 79.1%; in the assay with MDA-MB-231 breast it was 68.9%; in the assay on RXF 393 renal it was 78.5%; with SF-268 CNS it was 32.4%. The growth in the assay with SF-295 CNS is 41.9%; in the assay with SF-539 CNS it was 23%; in the assay with UACC-257 melanoma, 39.3%; in the assay on M14 melanoma it was 55.4%; in the assay with HCT-15 colon, 85.8%; in the assay with HT29 colon, 14.3%. Moreover, the growth with SNB-75 CNS is 63%; with SNB-19 CNS, 31.3%; with U251 CNS, 38.1%; with PC-3 prostate, 34.6%; with SK-MEL-5 melanoma, 12%; in the assay on UACC-62 melanoma, 24.7%. For the same compound, the growth in the assay on LOX IMVI melanoma is 24%; in the assay with SK-MEL-28 melanoma it was 46.3%.

As to `Cc1ccc(-c2nc(N3CCNCC3)c3oc(-c4ccc(C)cc4)nc3n2)cc1`, the growth in the assay with DU-145 prostate was 11.9%; in the assay on K-562 leukemia, -75% (active); in the assay with MALME-3M melanoma it was 93.6%; in the assay on MDA-MB-231 breast it was -72.1% (active); in the assay on RXF 393 renal, 73.4%; in the assay on SF-268 CNS it was 28.5%. Moreover, the growth with SF-295 CNS was 108%; with SF-539 CNS, 95.8%; with UACC-257 melanoma, 103%; in the assay with M14 melanoma, -94.3% (active); in the assay with HCT-15 colon it was -88% (active); in the assay with HT29 colon, -94.7% (active). Besides, the growth was 89% in the assay on SNB-75 CNS; 39.1% in the assay on SNB-19 CNS; -98.5% (active) with U251 CNS; -90.2% (active) in the assay with PC-3 prostate; 96.5% in the assay on SK-MEL-5 melanoma; 95.4% in the assay on UACC-62 melanoma. Also, the growth is -79.6% (active) in the assay on LOX IMVI melanoma and 83.6% in the assay with SK-MEL-28 melanoma.

For the compound `Cc1ccc(C)c(/C=C2\CN(C(=O)OC(C)(C)C)C/C(=C\c3cc(C)ccc3C)C2=O)c1`, the growth with DU-145 prostate was 37.7%; in the assay on K-562 leukemia it was 7.09% (active); in the assay with MALME-3M melanoma, 67.7%; with MDA-MB-231 breast, 92.1%; in the assay on RXF 393 renal it was 91.1%; in the assay on SF-268 CNS, 53.6%. The growth with SF-295 CNS is 55.9%; in the assay on SF-539 CNS, 94.9%; in the assay with UACC-257 melanoma it was 59.4%; with M14 melanoma, 20.1%; in the assay with HCT-15 colon, 19.4%; with HT29 colon, 9.93% (active). For the same compound, the growth in the assay with SNB-75 CNS is 78.5%; in the assay with SNB-19 CNS, 59.9%; in the assay with U251 CNS it was 15.9%; in the assay on PC-3 prostate, 46.6%; in the assay with SK-MEL-5 melanoma, 45%; in the assay with UACC-62 melanoma, 37.3%. Also, the growth was 0.926% (active) in the assay with LOX IMVI melanoma and 41.3% in the assay on SK-MEL-28 melanoma.

In the case of `COc1ccc(C(=O)/C=C/c2ccc(N3CCCCC3)cc2)cc1OC`, the growth with DU-145 prostate is 95.4%; with K-562 leukemia, 76%; in the assay on MALME-3M melanoma, 104%; in the assay with MDA-MB-231 breast, 91.8%; in the assay with RXF 393 renal, 107%; in the assay on SF-268 CNS, 95.3%. The growth with SF-295 CNS was 95.2%; in the assay on SF-539 CNS, 98.2%; with UACC-257 melanoma, 82.8%; in the assay with M14 melanoma, 89.4%; in the assay on HCT-15 colon, 94.9%; in the assay with HT29 colon it was 95.1%. The growth in the assay with SNB-75 CNS is 84.3%; with SNB-19 CNS, 91.3%; with U251 CNS it was 95.6%; in the assay with PC-3 prostate, 81%; in the assay on SK-MEL-5 melanoma, 90.4%; in the assay with UACC-62 melanoma, 75.3%. For the same compound, the figures for the growth with LOX IMVI melanoma and with SK-MEL-28 melanoma were 97.1% and 102%, respectively.

Regarding `COc1ccc2[nH]cc(-c3nc(-c4c[nH]c5c(Cl)nccc45)cs3)c2c1`, the growth is 32.6% in the assay on DU-145 prostate; 19.3% in the assay with K-562 leukemia; 65.8% in the assay with MALME-3M melanoma; 31.7% with MDA-MB-231 breast; 37.7% in the assay on RXF 393 renal; 73% in the assay on SF-268 CNS. Further, the growth in the assay on SF-295 CNS was 11.9%; with SF-539 CNS, 34.9%; in the assay with UACC-257 melanoma it was -48.3% (active); with M14 melanoma it was -26% (active); with HCT-15 colon, -16.1% (active); with HT29 colon it was 15.8%. Besides, the growth in the assay on SNB-75 CNS was 54.1%; in the assay on SNB-19 CNS it was 63.9%; in the assay on U251 CNS it was 17.5%; with PC-3 prostate it was 31%; in the assay with SK-MEL-5 melanoma it was 55.6%; in the assay on UACC-62 melanoma, 52%. Further, the figures for the growth with LOX IMVI melanoma and with SK-MEL-28 melanoma were 13.2% and 42%, respectively.

Regarding `CCCCCCCCCCCCCCCCCC1=NC(C)(C)CN1CC(C)O` (stereo not given), the growth with DU-145 prostate is 34.5%; with K-562 leukemia it was -25.7% (active); with MALME-3M melanoma, 97.4%; in the assay on MDA-MB-231 breast, -9.03% (active); with RXF 393 renal it was 66.4%; with SF-268 CNS it was 14.6%. The growth is 95.9% with SF-295 CNS; 19.9% in the assay with SF-539 CNS; 103% in the assay on UACC-257 melanoma; 36.6% with M14 melanoma; 10.3% in the assay with HCT-15 colon; -4.49% (active) in the assay with HT29 colon. Further, the growth with SNB-75 CNS is 97.8%; in the assay on SNB-19 CNS, 85.3%; in the assay with U251 CNS it was 74%; in the assay with PC-3 prostate, 53.4%; in the assay with SK-MEL-5 melanoma, 100%; in the assay on UACC-62 melanoma it was 105%. Besides, the growth in the assay on LOX IMVI melanoma was -83.1% (active); in the assay on SK-MEL-28 melanoma it was 105%.
